These results are taken from the OligoGym collection.
Also: reference of the scale not given here.

One assay concerns the target CCDC56. The assay can be described thus: pooled miR-30 sensor sort-seq; sequence = guide strand. Particulars: shRNA.
As for TCGGGTGTCAGCTTCTCCCGAG, the sensor-assay potency score (higher = more potent) was -0.206. Still for that read-out and setting: the same measure for TGGGAAATCGAGTAGAAGGTGT: 0.0738; for TTGCCAGAGCTCGGGCTCGGGC: -1.79. TTGCTCGGGTGTCAGCTTCTCC yielded a sensor-assay potency score (higher = more potent) of -1.07. On the same count and under the same terms, the same measure for ACCATAAATAGCCAACACCAGG: -2.43; for TCATCTAGGAAACGCTCCTGGG: -1.24; for TAGAATCCAGAGGGTCACCAGC: -1.25. Same read-out and setting: the same measure for TAAATAGCCAACACCAGGGCCC: 0.333. In turn, TCGTCTTCTAGCTCATCTAGGA returned a sensor-assay potency score (higher = more potent) of -0.614. On to TAGCTCATCTAGGAAACGCTCC, for which the sensor-assay potency score (higher = more potent) was -0.33.

A further assay concerns the target CCDC72. Described as above. To be noted: shRNA.
TTGTTTCTGCTTGAAAGCCTTA had a sensor-assay potency score (higher = more potent) of -0.0976. The sequence TTAAATGTACAACAGCTCCAAG returned a sensor-assay potency score (higher = more potent) of -1.04. Same read-out and setting: the same measure for TTATCTTCCTCGTCCATCTCCT: 0.315; for TTCAGTGGCTTCTTCTTGCCAC: 0.0626; for TTATTCTTAAATGTACAACAGC: -0.855. Same read-out and setting: the same measure for TTTGTTTCTGCTTGAAAGCCTT: -0.585; for TCTTCCTCGTCCATCTCCTTGG: -0.456; for TCTGCTTGAAAGCCTTATCTTC: -0.819.

In turn, TTCCTCGTCCATCTCCTTGGCC had a sensor-assay potency score (higher = more potent) of -0.547. As for ATCTTCCTCGTCCATCTCCTTG, the sensor-assay potency score (higher = more potent) is -1.81.

The target of another assay is CCDC77. The description is as above. Particulars: shRNA.
On to TTATCTTTTTCAAGCATCCATG, for which the sensor-assay potency score (higher = more potent) is -1.19. Regarding TATGCTGTCCTTCACAAGCTTC, the sensor-assay potency score (higher = more potent) is -1.33. Same read-out and setting: with TTTGGTGCTCTCATAGAGCAGT the figure was -0.0472; with TAATATATTCACTTTGAGCATG, -0.91. TTGCAAAATACCTTCTTCCTAA came in with a sensor-assay potency score (higher = more potent) of -0.254. The sequence TTCTTGTCTTCTAGCTCCCTGA had a sensor-assay potency score (higher = more potent) of -1.06. Same read-out and setting: with TAGCTCTTTGATTTTGTTCTGA the figure was 0.252; with TTTCTTCTTACACTGCACCCTA, -0.0389. Still for that read-out and setting: with TTTCGTTTGAGTCTCTAGCGCC the figure was -0.231; with TTTTTCTCTTGTACTAACTTAT, -0.944; with TTAATATCTGTCTTAAAGCCTT, -0.792. Still for that read-out and setting: the same measure for TTTCTTGTCTTCTAGCTCCCTG: -0.0804.

For the next assay, the target named is CCL13. Described as above. To be noted: shRNA.
Turning to TGCAAGGAGATCTTCTTACTGC, the sensor-assay potency score (higher = more potent) was -0.0125. As for TAACACATAGTACATTTTGAAT, the sensor-assay potency score (higher = more potent) was -1.62. Still for that read-out and setting: the same measure for TGAAGCAGCAAGTAGATGGGAC: -0.203. As to TAAATGTGAAGCAGCAAGTAGA, the sensor-assay potency score (higher = more potent) was -1.06.

AAGGAGATCTTCTTACTGCTAA showed a sensor-assay potency score (higher = more potent) of -0.229. In turn, ATCTTCTTACTGCTAAATGTGA registered a sensor-assay potency score (higher = more potent) of -1.06. Same read-out and setting: with TTTCATATAATTCTGGACCCAC the figure was 0.0997; with TATAATTCTGGACCCACTTCTC, -0.771.
